Source: PubChem
Compounds with a hit are over-represented: about 0.92% of the library has one in this group of screens.
APE1 inh – qHTS Assay for Inhibitors of the Human Apurinic/apyrimidinic Endonuclease 1 (APE1); DNA repair nuclease/redox regulator APEX1 (Homo sapiens), P27695; recombinant APE1, TAMRA/BHQ-2 abasic DNA cleavage fluorescence; Potency, µM (titrated, usually from 65.8 µM), for inactives: at the top dose activity change, negative = inhibition, hits mostly inhibitors; hit rate 0.35% among 350,000; AID 2517, 2012;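 also: plate controls were vehicle for no effect and reference inhibitor for full effect; nearly all actives have a fitted effect of over 55% in size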
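Substrate: short duplex with […] THF abasic site, 5'-TAMRA and 3'-BHQ-2, 50 nM final. APE1 at 0.75 nM, preincubated 15 min RT with compound. Fluorescence increase from first to third read measured activity.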
BLM helicase inh – qHTS Assay for Inhibitors of Bloom's syndrome helicase (BLM) | RecQ-like DNA helicase BLM (Homo sapiens), P54132 | recombinant BLM DNA unwinding, fluorescence dequenching | Potency, µM (series often up to 56.1 µM), inactives show top-dose activity change, negative = inhibition, most hits filed as inhibitors | hit rate 0.2% among 350,000 | AID 2528, 2010;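 also: plate controls were vehicle for no effect and no enzyme for full effect; nearly all actives have a fitted effect of over 35% in size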
FEN1 inh – qHTS Assay for the Inhibitors of Human Flap endonuclease 1 (FEN1); Potency, µM (top dose mostly 114 µM), for inactives: top-dose activity change, negative = inhibition, most hits filed as inhibitors; AID 588795, 2011; hit rate 0.35% among 390,000; Recombinant FEN1 flap cleavage, fluorescence, 15 min; P39748; also: nearly all actives have a fitted effect of over 65% in size
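Concentration–response screening of FEN1 (10 nM): 15 min compound preincubation at room temperature, reaction started with 50 nM substrate and read at 0 and 15 min. Corrected, normalized data were fitted by a four-parameter Hill equation.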
TDP1 inh – qHTS Assay for Inhibitors of Tyrosyl-DNA Phosphodiesterase (TDP1) | AID 485290, 2010 | Tyrosyl-DNA phosphodiesterase 1 (Homo sapiens), Q9NUW8 | Potency, µM (titrated, usually from 130 µM), inactives show at the top dose activity change, negative = inhibition, most hits filed as inhibitors | hit rate 0.28% among 350,000 | recombinant TDP1, AlphaScreen DNA substrate cleavage; also: nearly all actives have a fitted effect of over 40% in size
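Steps: enzyme plus compound, 15 min RT; add biotin/phosphotyrosine-FITC oligonucleotide (15 nM final), react 5 min; add donor/acceptor beads (10 ug/ml final), 10 min; read AlphaScreen. Tdp1 at 1 nM final.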
RECQ1 inh-1 – qHTS Assay for Inhibitors of RecQ-Like Dna Helicase 1 (RECQ1); ATP-dependent DNA helicase Q1 (Homo sapiens), P46063; RECQ1 DNA unwinding, red fluorescence kinetic read; Potency, µM (doses to about 57.3 µM), for the others: at the highest dose activity, negative = inhibition, actives largely listed as inhibitors; hit rate 0.54% among 240,000; AID 2549, 2010;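 also: plate controls were vehicle for no effect and no enzyme for full effect; nearly all actives have a fitted effect of over 30% in size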
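50 nM RECQ1T1 preincubated 15 min with compound in Tris pH 8.0 buffer with MgCl2, DTT, Tween-20 and 2.5 ug/ml poly(dI-dC); started with 200 nM TAMRA/BHQ-2 forked duplex and 2 mM ATP. Unwinding read as fluorescence (525/598 nm), two reads 2 h apart.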
RECQ1 conf – Confirmation qHTS Assay for Inhibitors of RecQ-Like Dna Helicase 1 (RECQ1). shares compounds with RECQ1 inh-1. hit rate 28% among 610. RECQ1 helicase DNA unwinding, fluorescence. AID 2708, 2010. Potency, µM (doses to about 229 µM), for the others: top-dose activity change, negative = inhibition, hits mostly inhibitors; also: nearly all actives have a fitted effect of over 45% in size
ADP FP counter – Counterscreen for RECQ1 Inhibitors: ADP Fluorescence Polarization Displacement Assay; Potency, µM (top dose mostly 228 µM), for the others: top-dose activity change, negative = inhibition, hits mostly inhibitors; AID 2711, 2010; shares compounds with RECQ1 inh-1; hit rate 27% among 530; ADP fluorescence polarization displacement counterscreen; also: nearly all actives have a fitted effect of over 45% in size
RECQ1 inh-2 – Confirmation qHTS Assay for Inhibitors of RecQ-Like Dna Helicase 1 (RECQ1) - Round 2 Cherry Picks. shares compounds with RECQ1 inh-1. recombinant RECQ1 DNA unwinding, red fluorescence. Potency, µM (series often up to 119 µM), inactives show top-dose activity, negative = inhibition, usual class: inhibitors. hit rate 15% among 1,100. AID 504841, 2011; also: nearly all actives have a fitted effect of over 50% in size
Active calls of the source: *; i = inactive; ? = inconclusive; . = no result given; [ ] = dose if it differs, or a comment. Calls follow the shape of the dose curve; as a rule, active = well fitted curve in the direction sought with a large enough effect; inconclusive = small, poorly fitted or top-dose-only effect, or another doubt; inactive = no such curve, though single readings can be large; an effect the other way counts as inactive or inconclusive. Unless noted, % is scaled to controls: 0 for no effect and ±100 for the full control effect; potency is read from the fitted curve at half-maximal effect.

SMILES	APE1 inh	BLM helicase inh	FEN1 inh	TDP1 inh	RECQ1 inh-1	RECQ1 inh-2	others
CSc1cc2c(s1)c1cnn(Cc3cccc(O)c3)c(=O)c1n2C	.	.	.	1%	.	.
COc1cc(NC(=O)c2cccs2)c(C(=O)OCC(=O)NCc2ccco2)cc1OC	?	?	-11%	.	8.9µM*	?	RECQ1 conf=28µM*;ADP FP counter=?
Cc1ccc(C(=O)[C@@H]2[C@H]3C4COC(O4)C(=O)[C@@H]3[C@H]3C=Cc4ccccc4N32)cc1 (some centres not stated)	-7%	-12%	.	17%	-8%	.
Cc1[nH]c2ccccc2c1C(=O)C(C)Sc1nc2ccccc2c(=O)n1Cc1cccnc1 (configuration not stated)	.	.	-5%	.	.	.
CCOC(=O)c1ccc(N2N=C(C)/C(=C/C=C/c3ccco3)C2=O)cc1	4%	6%	11%	10%	?	-3%
OC[C@@H](O)C(O)[C@H](O)[C@H](O)CO (some centres not stated)	-3%	1%	.	6%	-14%	.
COc1ccc(OC)c(N2C(=O)[C@@H]3C(c4ccccc4Cl)=NO[C@@H]3C2=O)c1	?	-6%	50µM*	.	28µM*	?
Cc1ccc2[nH]c3ccccc3c(=O)c2c1	5%	-5%	-13%	.	.	.
CCn1c(C)c(C2=CCN(S(=O)(=O)c3ccccc3)CC2)c2ccccc21	-10%	-6%	-9%	7%	25µM*	?	RECQ1 conf=50µM*
CC(=O)Nc1ccc(S(=O)(=O)NCc2ccc3c(c2)cc(C)n3C)cc1	-8%	-24%	?	4%	32µM*	50µM*
Cc1nnc(SCC(=O)N2N=C(c3ccc(Cl)cc3)CC2c2ccco2)[nH]c1=O (configuration not stated)	-12%	-10%	?	0%	32µM*	-30%
CC1=CC(=O)C=C/C1=C(/c1ccc(O)cc1C)c1ccccc1S(=O)(=O)O	2%	.	14%	10%	.	.
O=C(O)CCC(=O)N1CCc2cc(S(=O)(=O)N3CCCCC3)ccc21	6%	-3%	-13%	2%	9%	.	RECQ1 conf=-2%;ADP FP counter=12%
O=C(COC(=O)Cc1cccc(C(F)(F)F)c1)NC(=O)NC1CCCC1	-10%	.	-8%	-5%	.	.
